Screening data: PubChem BioAssay, National Center for Advancing Translational Sciences (NCATS)
HT1080 IDH1KD tx – toxicity to HT-1080 IDH1 knockdown cells (counter line) | AID 686971 | Potency, µM (series often up to 46.1 µM), without a hit: top-dose activity, negative = toxicity, hits mostly cytotoxic | 360,000 compounds, 2% hits | HT-1080 IDH1 knockdown viability, ATP luminescence, 48 h;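 note: potency is the fitted concentration of half-maximal effect; 0% = DMSO wells and -100% = cell-free medium wells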
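% activity derives from luminescence (CellTiter-Glo), normalised to DMSO and no-cell wells. HT-1080-IDH1KD cells, 750/well, had 48 h compound exposure at 37 °C.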
DT40 TDP1 CPT – growth inhibition of DT40 Tdp1-/-;hTDP1 cells with camptothecin (screen for TDP1 inhibitors) | chicken DT40 Tdp1-/-;hTDP1 cells + 20 nM CPT, ATP luminescence, 48 h | Potency, µM (top dose mostly 46.2 µM), for the others: top-dose activity change, negative = growth inhibition, hits mostly inhibitors | 420,000 compounds, 12% hits | AID 686979; note: potency is the fitted concentration of half-maximal effect; nearly all actives have a fitted effect of over 55% in size
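Chicken DT40 Tdp1-/- cells stably complemented with human TDP1 were seeded at 400 cells/well in medium containing 20 nM camptothecin, exposed to pin-transferred compounds, and grown at 37 °C for at least 48 hr. Viability was read as ATP luminescence.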
IL-1B inflam inh – inhibitors of inflammasome signaling (IL-1 beta secretion) | THP-1 LPS/ATP IL-1B secretion, AlphaLISA, 16 h; hits give low values | activity change, % at 57.5 µM | 360,000 compounds, 4.7% hits | AID 743279; in the data active = activity change below about -50%; inconclusive = mostly about -30% to -49%
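THP-1 cells pretreated 1 hr with compounds (up to 57.5 uM final), then stimulated with LPS (250 ng/mL final) plus ATP (1.25 mM final); secreted IL-1B measured by AlphaLISA after 16 hr, decreased signal indicating inhibition.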
HT1080NT lethal – kills 2HG-producing HT-1080-NT fibrosarcoma cells; 360,000 compounds, 1.6% hits; HT-1080-NT fibrosarcoma viability, CellTiter-Glo ATP luminescence, 48 h; AID 686970; Potency, µM (highest dose often 46.1 µM), for inactives: at the highest dose activity, negative = less viability, actives largely listed as cytotoxic;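 note: NT is the 2HG producing partner of a matched IDH1 knockdown line; potency is the fitted concentration of half-maximal effect; 0% = DMSO-treated cells and -100% = media-only wells without cells; nearly all actives have a fitted effect of over 55% in size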
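A 48-hour cytotoxicity screen used HT-1080-NT cells plated 2 hours before compound delivery. ATP-based CellTiter-Glo luminescence measured viability, normalized to DMSO and no-cell controls.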
DT40 TDP1 no CPT – qHTS for Inhibitors of human tyrosyl-DNA phosphodiesterase 1 (TDP1): qHTS in cells in absence of CPT. DT40 Tdp1-/- hTDP1 cells, no CPT, ATP luminescence, 48 h. Potency, µM (titrated, usually from 46.2 µM), for the others: top-dose activity change, negative = growth inhibition, most hits filed as inhibitors. 420,000 compounds, 15% hits. AID 686978, 2013; note: potency is the fitted concentration of half-maximal effect; nearly all actives have a fitted effect of over 55% in size
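Growth kinetics read by CellTiter-Glo luminescence after ≥48 hr at 37 °C. Cells: DT40 Tdp1-/- stably carrying human TDP1, 400 per well, compound exposure in the absence of CPT (DMSO vehicle).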
* marks the source's active call; other numbers are inactive results; i = inactive; u = inconclusive; x = no result given. Only some compounds are listed: those with a hit (about 19% of all), similar ones and a draw of the others. Unless noted, calls come from the whole dose curve; as a rule, active = well fitted curve in the direction sought with a large enough effect; inconclusive = small, poorly fitted or top-dose-only effect, or another doubt; inactive = no such curve, though single readings can be large; an effect the other way counts as inactive or inconclusive. Unless noted, % is set by controls: 0 for no effect and ±100 for the full control effect.

SMILES | HT1080 IDH1KD tx | DT40 TDP1 CPT | IL-1B inflam inh | HT1080NT lethal | DT40 TDP1 no CPT
COc1ccc(CNC[C@H]2O[C@@H](n3ccc(=O)[nH]c3=O)[C@H](O)[C@@H]2O)cc1 | 5.9% | 9.2% | 5.0 | 0.3% | -12.3%
Cc1c(C(=O)N2CCCC2)c(S(=O)(=O)Nc2cccc(Br)c2)c(C)n1C | -1.1% | -28.2% | u | -1.3% | 0.1%
COc1ccccc1CCNC(=O)CNC(=O)Cc1cccc2ccccc12 | 3.1% | u | 0.0 | -17.2% | u
Cc1ccc(S(=O)(=O)N(C(=O)c2ccco2)c2cc3sc(=O)oc3c3ccccc23)cc1 | u | 5.17µM* | 6.1 | u | 2.59µM*
CCOC(=O)/C(C#N)=C/c1cc(C)n(-c2ccc(C)cc2)c1C | u | 18.4µM* | -3.8 | -15.5% | 18.4µM*
CCOc1ccc(S(=O)(=O)N2CCOCC2)cc1NC(=O)CSCc1ccc(C)cc1 | u | 5.17µM* | 24.9 | 8.2µM* | 4.61µM*
O=C(Cc1cccc(NC(=O)C2CCCN(C(=O)C3CCC3)C2)c1)Nc1cccc(C(=O)N2CCCC2)c1 (stereo unspecified) | 8.9% | -25.0% | -5.1 | 7.6% | -23.9%
COc1ccccc1Nc1nn2c(=O)c3ccc(C(=O)NCc4cccs4)cc3nc2s1 | x | 13µM* | x | x | 16.4µM*
Cc1nn(Cc2ccc(Cl)c(Cl)c2)c(C)c1NC(=O)c1noc2c1CCc1ccccc1-2 | x | 5.8µM* | x | x | 5.8µM*
CC(=O)O[C@@]1(C(C)=O)CCC2C3C=C(C)C4=CC(=O)CCC4(C)C3CCC21C (stereo partly specified) | x | -6.0% | x | x | -14.5%
Cc1cccc(C)c1-n1nnnc1C(c1cccc2ccccc12)N1CCN(C/C=C/c2ccccc2)CC1 (stereo unspecified) | -27.2% | 4.61µM* | -10.9 | u | 5.8µM*
COc1ccc(C(=O)Nc2c(-c3cccs3)c(=O)c3ccccc3n2C)cc1 | -1.9% | 23.1µM* | -82.1* | -6.3% | 20.6µM*
CN(C)CCN(C(=O)c1ccccc1Cl)c1nc2c(Cl)cccc2s1 | 0.0% | u | -68.7* | -4.8% | u
Cc1ccc(-n2nc3c(N4CCC(C(=O)N5CCC(C)CC5)CC4)nnc(C)c3c2C)cc1 | x | -27.5% | x | x | -21.3%
CCCCC(=O)NC(c1ccc(OC)c(OC)c1)c1c(O)ccc2ccccc12 (stereo unspecified) | -12.6% | -6.7% | -5.3 | -4.7% | -13.9%
O=C(c1ccc([N+](=O)[O-])o1)N1CCN(Cc2ccccc2)CC1 | -14.3% | 14.6µM* | -3.8 | -10.0% | 25.9µM*
CN(C)c1oc(/C=C/c2cccs2)nc1S(=O)(=O)c1ccccc1 | -5.4% | -7.8% | -10.5 | -4.2% | -17.2%
Cc1ccc(C2CC(=O)C=C(NCC(C)C)C2)cc1 (stereo unspecified) | -5.2% | u | -22.4 | -1.2% | 20.6µM*
O=C(Nc1ccc(-c2noc(COc3ccccc3Cl)n2)cc1)c1ccco1 | -20.2% | u | -6.9 | -3.6% | u
C[n+]1ccc(/C=C/c2ccc(Br)cc2)cc1 | -3.5% | 1.8% | u | 3.1% | -12.1%
O=c1oc2ccccc2c(N2CCC(c3ccccc3)CC2)c1[N+](=O)[O-] | 8.8% | -22.3% | -8.6 | 15.3% | u
CN(C(=O)CSc1nc2ccccc2n1CC(=O)N(C)c1ccc(F)cc1)c1ccccc1 | x | 18.4µM* | x | x | 20.6µM*
O=C(CCS(=O)(=O)c1ccccc1)Nc1ccc(-c2nc3ccccc3s2)c(O)c1 | 0.7% | 7.0% | 0.0 | 14.6% | 4.4%
Cc1ccc(CNC(=O)c2ccc(Cn3c(=O)c4ccccc4n(CC(=O)Nc4ccc(C)cc4C)c3=O)cc2)cc1 | x | 16.4µM* | x | x | u
CCn1ccnc1CNC(=O)CC1C(=O)NCCN1CC(c1ccccc1)c1ccccc1 (stereo unspecified) | -3.2% | 2.0% | -13.9 | -0.1% | -9.6%
CCN(Cc1ccncc1)C(=O)c1cc(COc2ccc(OC)cc2Cl)on1 | -9.6% | 16.4µM* | -22.8 | -4.1% | u
O=S(=O)(O)c1cc(Cl)cc(N=Nc2ccc(O)cc2O)c1O | -12.9% | -11.3% | 0.0 | -0.9% | u
